Consider 8 compounds from PubChem BioAssay (NCI).

Test in all cases: NCI-60 one-dose screen, 48 h (100 = growth as untreated, 0 = no growth, -100 = all killed)
One experiment concerns HCT-15 colon. As to conditions: 10 µM unless noted.
Another experiment has as its system HT29 colon. As to conditions: 10 µM unless noted.
The next experiment relates to SNB-75 CNS. The settings on record: 10 µM unless noted.
The test system of a further experiment is SNB-19 CNS. The settings on record: 10 µM unless noted.
The next experiment relates to U251 CNS. The settings on record: 10 µM unless noted.
The next experiment relates to PC-3 prostate. As to conditions: 10 µM unless noted.
For another experiment, the system named is SK-MEL-5 melanoma. As to conditions: 10 µM unless noted.
In a further experiment the test system is UACC-62 melanoma. As to conditions: 10 µM unless noted.
The subject of a further experiment is LOX IMVI melanoma. The settings on record: 10 µM unless noted.
Another experiment has as its system SK-MEL-28 melanoma. As to conditions: 10 µM unless noted.
The next experiment deals with SK-MEL-2 melanoma. As to conditions: 10 µM unless noted.
A further experiment has as its system EKVX NSCLC. The settings on record: 10 µM.
For another experiment, the system named is SN12C renal. As to conditions: 10 µM unless noted.
In the next experiment the test system is UO-31 renal. The settings on record: 10 µM unless noted.
The subject of a further experiment is TK-10 renal. As to conditions: 10 µM unless noted.
The test system of a further experiment is ACHN renal. As to conditions: 10 µM unless noted.
A further experiment concerns CAKI-1 renal. As to conditions: 10 µM unless noted.
In the next experiment the test system is A498 renal. The settings on record: 10 µM unless noted.
Another experiment deals with CCRF-CEM leukemia. The settings on record: 10 µM.
For a further experiment, the system named is MOLT-4 leukemia. As to conditions: 10 µM unless noted.

About 83,000 compounds went through this panel and 20% of them were active in at least one assay; those are over-represented in the sample as a whole.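 The endpoint reported here, percent growth, reads 100 for growth as untreated, 0 for no net growth and -100 for all cells dead.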 Values without a mark were called inactive. Calls of active or inactive are those of the source. How the source made its calls: active means growth percent below 10; inactive means the rest.

Consider `COc1ccc(-c2nc(Nc3nc4ccccc4[nH]3)nc(N)c2C#N)cc1`, for which the growth was 101% in the experiment with HCT-15 colon; 96% with HT29 colon; 84.9% with SNB-75 CNS; 98.1% in the experiment with SNB-19 CNS; 110% in the experiment with U251 CNS; 88.1% in the experiment with PC-3 prostate. The growth in the experiment with SK-MEL-5 melanoma is 95.3%; in the experiment on UACC-62 melanoma, 89.3%; in the experiment on LOX IMVI melanoma, 93.9%; in the experiment with SK-MEL-28 melanoma, 114%; in the experiment with SK-MEL-2 melanoma, 97.6%; in the experiment on EKVX NSCLC it was 92.4%. Also, the growth with SN12C renal is 90.8%; in the experiment on UO-31 renal it was 72.9%; with TK-10 renal it was 95.9%; with ACHN renal, 96.6%; in the experiment with CAKI-1 renal, 93.3%; with A498 renal, 119%. The values for the growth with CCRF-CEM leukemia and with MOLT-4 leukemia were 95.4% and 95%, respectively.
Take `O=S(=O)(O)c1ccc2c(c1)Sc1cc(S(=O)(=O)O)ccc1O2`: the growth is 113% with HCT-15 colon; 106% in the experiment with HT29 colon; 93.2% in the experiment on SNB-75 CNS; 103% in the experiment on SNB-19 CNS; 102% with U251 CNS; 99.2% in the experiment with PC-3 prostate. The growth with SK-MEL-5 melanoma was 112%; in the experiment on UACC-62 melanoma, 96%; in the experiment with LOX IMVI melanoma, 99.7%; in the experiment on SK-MEL-28 melanoma it was 106%; in the experiment with SK-MEL-2 melanoma, 107%; in the experiment on EKVX NSCLC, 90.1%. The growth with SN12C renal was 95.8%; in the experiment on UO-31 renal it was 97%; with TK-10 renal, 107%; with ACHN renal it was 112%; with CAKI-1 renal, 105%; with A498 renal, 96.6%. For the same compound, the figures for the growth in the experiment on CCRF-CEM leukemia and in the experiment with MOLT-4 leukemia were 107% and 115%, respectively.
As for `COC(=O)C1CC(=O)N(C(=O)Nc2ccc(Cl)cc2Cl)C1` (stereo not given), the growth was 99% with HCT-15 colon; 101% with HT29 colon; 98.7% in the experiment on SNB-75 CNS; 102% in the experiment on SNB-19 CNS; 97.3% with U251 CNS; 95.2% in the experiment on PC-3 prostate. For the same compound, the growth in the experiment with SK-MEL-5 melanoma was 108%; in the experiment with UACC-62 melanoma, 97.2%; with LOX IMVI melanoma it was 96.8%; with SK-MEL-28 melanoma, 112%; in the experiment on SK-MEL-2 melanoma it was 108%; in the experiment with EKVX NSCLC, 96.5%. For the same compound, the growth in the experiment with SN12C renal was 101%; in the experiment with UO-31 renal, 84.1%; in the experiment with TK-10 renal, 112%; with ACHN renal, 99.9%; in the experiment with CAKI-1 renal, 95.6%; in the experiment with A498 renal, 115%. Further, the growth in the experiment on CCRF-CEM leukemia is 103%; with MOLT-4 leukemia it was 95%.
Regarding `c1ccc(Nc2ncc3c(n2)-c2cccn2CC3)cc1`, the growth with HCT-15 colon was 32.9%; in the experiment on HT29 colon, 114%; with SNB-75 CNS, 83.3%; with SNB-19 CNS, 103%; with U251 CNS, 93.7%; with PC-3 prostate, 81.3%. Besides, the growth in the experiment on SK-MEL-5 melanoma is 67%; with UACC-62 melanoma, 80.1%; in the experiment with LOX IMVI melanoma it was 92.4%; in the experiment with SK-MEL-28 melanoma, 107%; in the experiment on SK-MEL-2 melanoma, 101%; in the experiment with EKVX NSCLC, 66.2%. For the same compound, the growth with SN12C renal was 85.7%; with UO-31 renal, 49.1%; in the experiment on TK-10 renal, 90.8%; in the experiment on ACHN renal, 74.4%; with CAKI-1 renal it was 72.4%; in the experiment with A498 renal, 75.5%. Further, the growth is 102% in the experiment on CCRF-CEM leukemia and 99.4% in the experiment with MOLT-4 leukemia.
Take `COc1ccc(-c2cc(C#N)c(NNC(C)=O)[nH]2)cc1`: the growth in the experiment on HCT-15 colon was 117%; with HT29 colon, 105%; in the experiment on SNB-75 CNS it was 119%; with SNB-19 CNS, 125%; in the experiment on U251 CNS, 102%; in the experiment on PC-3 prostate, 115%. Further, the growth in the experiment on SK-MEL-5 melanoma is 105%; with UACC-62 melanoma, 103%; with LOX IMVI melanoma, 103%; in the experiment on SK-MEL-28 melanoma, 115%; in the experiment on SK-MEL-2 melanoma, 102%; in the experiment on EKVX NSCLC, 112%. Moreover, the growth is 113% with SN12C renal; 96.2% with UO-31 renal; 95.7% in the experiment with TK-10 renal; 103% in the experiment with ACHN renal; 107% with CAKI-1 renal; 123% with A498 renal. Also, the growth was -0.558% (active) with CCRF-CEM leukemia and 46% in the experiment with MOLT-4 leukemia.
For the compound `COc1cccc2c1n([O-])c1cccc(OC)c1[n+]2=O`, the growth with HCT-15 colon is 87.6%; with HT29 colon, 73.5%; in the experiment on SNB-75 CNS, 87%; in the experiment with SNB-19 CNS, 80.4%; with U251 CNS, 80%; in the experiment on PC-3 prostate, 57.8%. Also, the growth is 72.6% in the experiment with SK-MEL-5 melanoma; 84.5% in the experiment on UACC-62 melanoma; 64.8% in the experiment with LOX IMVI melanoma; 72.1% with SK-MEL-28 melanoma; 71.5% in the experiment on SK-MEL-2 melanoma; 45.6% with EKVX NSCLC. Moreover, the growth with SN12C renal was 83.3%; with UO-31 renal it was 60.6%; in the experiment with TK-10 renal it was 59.8%; in the experiment on ACHN renal it was 72.3%; in the experiment with CAKI-1 renal, 304%; in the experiment on A498 renal, 106%. Moreover, the values for the growth in the experiment with CCRF-CEM leukemia and in the experiment with MOLT-4 leukemia were 9.03% (active) and 26.3%, respectively.
As to `O=C(O)CC1Cc2ccccc2C1C(=O)O` (stereo not given), the growth with HCT-15 colon was 101%; with HT29 colon, 106%; in the experiment on SNB-75 CNS, 92.4%; in the experiment with SNB-19 CNS, 95%; with U251 CNS, 103%; with PC-3 prostate it was 94.5%. For the same compound, the growth with SK-MEL-5 melanoma is 103%; in the experiment with UACC-62 melanoma, 97.3%; with LOX IMVI melanoma it was 91.7%; with SK-MEL-28 melanoma it was 109%; with SK-MEL-2 melanoma, 101%; in the experiment with EKVX NSCLC, 105%. The growth is 95.2% in the experiment on SN12C renal; 79.6% with UO-31 renal; 96.5% in the experiment on TK-10 renal; 109% in the experiment on ACHN renal; 104% in the experiment on CAKI-1 renal; 90.3% with A498 renal. Moreover, the results for the growth with CCRF-CEM leukemia and in the experiment on MOLT-4 leukemia were 85.7% and 82.3%, respectively.
`O=C(N/N=C\c1ccc(Cl)cc1)C(=O)N/N=C\c1ccc(Cl)cc1`: the growth in the experiment on HCT-15 colon is 101%; with HT29 colon, 103%; in the experiment with SNB-75 CNS it was 88.3%; in the experiment with SNB-19 CNS it was 96%; in the experiment with U251 CNS, 101%; in the experiment with PC-3 prostate it was 94.5%. The growth is 109% with SK-MEL-5 melanoma; 97.4% with UACC-62 melanoma; 106% in the experiment on LOX IMVI melanoma; 111% in the experiment on SK-MEL-28 melanoma; 98.4% in the experiment on SK-MEL-2 melanoma; 102% in the experiment on EKVX NSCLC. Further, the growth in the experiment with SN12C renal was 90.8%; with UO-31 renal, 78.3%; in the experiment with TK-10 renal it was 105%; with ACHN renal, 96.8%; with CAKI-1 renal it was 94.6%; with A498 renal, 101%. Besides, the growth in the experiment with CCRF-CEM leukemia was 90.7%; in the experiment on MOLT-4 leukemia, 98.1%.
